Bioassay records (PubChem)
In the library only some 4.1% were active in any assay of this set; here they are far more common.
DAX1 inh-1: DAX1 (NR0B1) inhibitors, primary screen, cell-based, HEK293, Gal4-DAX1, luciferase luminescence | HEK293 Gal4-DAX1 luciferase reporter | AID 504766, 2011 | hit rate 0.99% among 340,000 | inhibition, % at 6.75 µM;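 active = inhibition above the mean over all tested compounds plus 3 SD, cut at about 4.2% in these data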;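 also: inhibition shows as a rise in luminescence from relieved DAX1 repression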
Target sequence (P51843 207-470 limits assumed): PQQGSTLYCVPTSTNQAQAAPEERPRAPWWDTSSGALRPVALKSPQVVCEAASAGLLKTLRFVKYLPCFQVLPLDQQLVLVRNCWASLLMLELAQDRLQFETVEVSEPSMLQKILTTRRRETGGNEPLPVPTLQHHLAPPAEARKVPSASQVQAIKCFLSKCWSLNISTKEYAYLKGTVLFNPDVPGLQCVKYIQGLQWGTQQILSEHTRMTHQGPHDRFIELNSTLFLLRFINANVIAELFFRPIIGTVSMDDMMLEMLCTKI
DAX1 inh-2: DAX1 (NR0B1) inhibitors on StAR promoter, primary screen, cell-based, luminescence, SF-1 (NR5A1), full-length DAX-1; HEK293T StAR-luciferase reporter, SF-1/DAX-1 repression relief; inhibition, % at 6.8 µM; hit rate 1.1% among 370,000;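 active = inhibition above the mean over all tested compounds plus 3 SD, cut at about 3.6% in these data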;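 also: higher inhibition means more luminescence from relief of DAX-1 repression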
hgDAF12 agonist: H. glycines DAF-12 receptor agonists, primary screen, cell-based, luminescence, HEK293, GAL4 fusion, UAS-luciferase | activation, % at 6.8 µM | hit rate 1.8% among 370,000 | AID 687014, 2013 | HEK293 GAL4-hgDAF12 UAS-luciferase reporter, agonist luminescence; normalized to butyrate control | Nuclear hormone receptor DAF-12 (Heterodera glycines), GAL4 fusion;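 active = activation above a cutoff set at the mean of all screened compounds plus 3 SD, cut at about 10% in these data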
hcDAF12 agonist: H. contortus DAF-12 nuclear receptor activators, primary screen, cell-based, luminescence, HEK293, lit1-tk-luc reporter. HEK293 hcDAF-12 lit1-tk-luc reporter; 0% DMSO, 100% Δ7-dafachronic acid. activation, % at 6.8 µM. hit rate 1.4% among 370,000. AID 652067, 2013;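 active = activation above the mean of all tested compounds plus 3 SD, cut at about 5.5% in these data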
ssDAF-12 act: S. stercoralis DAF-12 nuclear receptor activators, primary screen, cell-based, luminescence, HEK293, GRIP1 co-expression, lit1-tk-luc. Nuclear hormone receptor DAF-12 (Strongyloides stercoralis). HEK293 ssDAF-12/GRIP1 lit1-tk-luc reporter; % of 3 µM dafachronic acid response. activation, % at 6.8 µM. hit rate 1% among 370,000. AID 652126, 2013;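 active = activation above the mean over all tested compounds plus 3 SD, cut at about 0.9% in these data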
Each line names hits and unclear results; the compound was inactive in the other large screens.

O=C(COC(=O)c1n[nH]c2ccccc12)Nc1ccccc1	DAX1 inh-1 10
CCCc1cc(C(=O)Cc2nc3ccccc3s2)c(O)cc1O	hcDAF12 agonist 5.7, ssDAF-12 act 0.9
CCn1c(=O)c2cc(C(=O)Nc3ccc(OC)cc3OC)sc2c2ccccc21	DAX1 inh-1 4.2
C=CCn1c(=O)c(C(=O)Nc2ccc(C)cc2)c(O)c2ccccc21	ssDAF-12 act 1.0
CC(=O)Nc1ccc(S(=O)(=O)N2CCC(c3nc4ccc(C)cc4[nH]3)CC2)cc1	DAX1 inh-1 4.4
O=C(c1ccncc1F)N1CCC(n2nnc3ncccc32)CC1	none (no result: DAX1 inh-1)
Cc1cnc(C(=O)OCC(=O)c2c[nH]c3ccccc23)cn1	none
O=C1N=C(N2CCOCC2)SC1=C1CCCCC1	DAX1 inh-1 6.8
Cc1ccc(-n2c(SCC(=O)Nc3ccccc3-c3ccccc3)nnc2-c2cnccn2)cc1	none (no result: DAX1 inh-1)
CCOC(=O)c1[nH]c2ccccc2c1NC(=S)Nc1cc(C)ccc1C	hcDAF12 agonist 6.1
O=C1C(c2ccccc2)=NCCN1C(c1ccc(F)cc1)c1nc2ccccc2[nH]1 (configuration not stated)	hcDAF12 agonist 6.1 (no result: DAX1 inh-1)
CCc1nnc(NC(=O)Cc2ccc(OC)c(OC)c2)s1	DAX1 inh-1 5.1
O=C1CC(c2ccc(S(=O)(=O)NCc3ccccc3)cc2)CN1 (configuration not stated)	DAX1 inh-1 5.6
Cc1ccccc1OCC(=O)OCC(=O)NCc1ccc2c(c1)OCO2	ssDAF-12 act 1.2
CC(OC(=O)c1ccco1)C(=O)Nc1ccc(C(F)(F)F)cc1 (configuration not stated)	none
CCCN1CCN(CCCNC(=O)c2cc3c(=O)[nH]c4ccc(C)cc4c3s2)CC1	DAX1 inh-1 6.4
Cc1sc2c(c1C)CN(Cc1ccncc1)CN2C(=O)c1ccco1	none
O=C(NC1CCCCN(Cc2ccc(OC(F)(F)F)cc2)C1=O)c1cccc(F)c1 (configuration not stated)	none (no result: DAX1 inh-1)
O=C(COC(=O)CN1C(=O)NC2(CCCC2)C1=O)Nc1ccccc1C(F)(F)F	DAX1 inh-1 12
CCc1nc2ccc(C(=O)Nc3cccc(OCC(=O)N(C)C)c3)cn2c1N(CC)CCOC	none (no result: DAX1 inh-1)
COc1ccc(-n2c(SCC(=O)N/N=C(/C)c3cccc(O)c3)nc3ccccc3c2=O)cc1	none (no result: DAX1 inh-1)
O=C(Cn1c(=O)cnc2ccccc21)Nc1ccccc1N1CCOCC1	none
CCCCCCC1(C)NC(=S)N(c2ccccc2)N1 (configuration not stated)	ssDAF-12 act 5.7
C[C@@H]1CN([C@@H](C)CO)S(=O)(=O)c2ccc(/C=C/c3ccccc3)cc2O[C@@H]1CN(C)Cc1ccc(C(=O)O)cc1	none
CCC1CCCCN1C(=O)c1ccc(OC2CCN(Cc3ccccn3)CC2)cc1 (configuration not stated)	hgDAF12 agonist 11
COc1ccccc1CN1CN(S(=O)(=O)c2ccccc2)c2nc3ccccc3nc21	hcDAF12 agonist 6.1
Cc1ccc(-c2nc3c4ccccc4ccn3c2Cc2ccccc2)cc1	none
Cc1cc(O)ccc1Nc1nc(-c2cccnc2)cs1	hgDAF12 agonist 12
O=C(Cc1ccc(Br)cc1)N1CCOCC1	ssDAF-12 act 0.9
O=C(CN1C(=O)c2ccccc2S1(=O)=O)NCc1c(F)cccc1F	DAX1 inh-1 4.9
C/C(=N\NC(=O)c1ccc(CN(C)S(=O)(=O)c2ccc(C)cc2)cc1)c1ccc(OC(F)F)cc1	none
Cc1csc(=O)n1CC(=O)OCC(=O)Nc1ccc(Cl)cc1F	none
O=C(NCc1cccs1)c1cccc2c(-c3ccc(F)c(F)c3)coc12	ssDAF-12 act 3.5 (no result: DAX1 inh-1)
Cc1cc(C(=O)O[C@@H]2CCC[C@@]3(C(=O)N(Cc4ccccc4)c4ccccc43)[C@H]2NC(=O)CCc2ccccc2)no1	none (no result: DAX1 inh-1)
CCOC(=O)N1CCC(n2c(SCC(=O)NCc3ccccc3)nc3ccccc3c2=O)CC1	none
CCOc1ccccc1N(CC(=O)Nc1ccc(OC)cc1OC)S(=O)(=O)c1ccccc1	none
Cc1c(NS(=O)(=O)c2cc3c(cc2Br)CCN3C(=O)C2CC2)c(=O)n(-c2ccccc2)n1C	none (no result: DAX1 inh-1)
COc1ccccc1CNS(=O)(=O)c1cccs1	DAX1 inh-1 5.8
